Among the data in PubChem BioAssay AID1053126 (Broad Institute, 2014) are outcome values, retold here.

Structures are written as SMILES. Potency and affinity values are given separately. Calls of active or inactive are those of the source.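 The calls were made as follows: active = cell killing with a fitted half-effect concentration at or below twice the top valid dose; inconclusive = flat curve with 30 to 70 percent drop, or poor fit; inactive = the rest.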

A short description of the assay: HEK293T cell cytotoxicity, dose response, cytotoxicity control, ATP luminescence, cherry-pick, set 6 (AID 1053126). The settings on record: HEK293T viability, CellTiter-Glo ATP luminescence, 72 h; series mostly up to 26 µM. For orientation: ATP-based viability assays read luminescence as a measure of living cells.
In the case of `O=C1c2ccccc2S(=O)(=O)c2cc(N3CCC(C(=O)N4CCCCC4)CC3)ccc21`, the compound was classed as inactive.

Consider `C=CCn1c(=N)c(C#N)cc2c(=O)n3ccccc3nc21`, for which the call was inactive. The entry for `O=[N+]([O-])c1cccc(-c2n[nH]c(=S)n2-c2ccc(Br)cc2)c1` is “inactive”; for `CCCOc1ccc(NC(=O)c2c(-c3ccccc3)noc2C)cc1` it is “inactive”; for `CC(C)OCCCn1c(=N)c(C(N)=S)cc2c(=O)n3ccccc3nc21` it is “inactive”. As to `CCC(C)n1c(=N)c(C#N)cc2c(=O)n3cccc(C)c3nc21` (centres undefined), the compound was called inactive. The entry for `N=c1c(C(=O)NCC2CCCO2)cc2c(=O)n3ccccc3nc2n1Cc1ccc(Cl)cc1` (centres undefined) is “inactive”; for `CCOCCCNc1nc2nc3ccc(C)cn3c(=O)c2cc1C(=O)NCC1CCCO1` (centres undefined) it is “inactive”; for `N#Cc1ccc(OCC(=O)OCC(=O)N2CCc3ccccc32)cc1` it is “inactive”. In the case of `Cc1oc(/N=C/c2ccc(O)cc2O)c(C#N)c1C`, the compound was called inactive. The entry for `COc1ccccc1NS(=O)(=O)c1cc(NC(=O)CCNC(C)=O)ccc1C` is “inactive”; for `N#Cc1c(NCCCO)nc(NCc2ccccc2)c2c1CCN(Cc1ccccc1)C2` it is “inactive”; for `O=C(O)c1ccc(-c2ccc(/C=C3\NC(=O)N(Cc4ccc(Cl)cc4)C3=O)o2)cc1` it is “inactive”.

Take `CCCCN(CCCC)CC(O)Cn1c2ccccc2c(=O)c2ccccc21` (centres undefined): the compound was called inactive. Consider `CSc1ccc(Cl)c(C(=O)N2CCOc3ccccc32)c1`, for which the compound was called inactive. Take `Clc1ccccc1C1=CC(c2ccco2)n2ncnc2N1` (centres undefined): the compound was called inactive. As for `CCOC(=O)c1cc(-c2ccccc2)sc1NC(=O)CSc1nnc(N)s1`, the outcome was inactive. The entry for `O=C(NS(=O)(=O)c1ccc(Cl)s1)c1ccccc1` is “inactive”; for `Cc1c(Nc2c3ccccc3nc3ccccc23)c(=O)n(-c2ccccc2)n1C` it is “inactive”.
